# Screens deposited in PubChem BioAssay by National Center for Advancing Translational Sciences (NCATS).
# Rows were chosen to be rich in hits. Some 19% of all compounds tested hit in one or more screens of this group.
# Pf growth 48h – P. falciparum growth inhibition at 48 hours (one generation); 310,000 tested, 5.9% active; AID 504832; P. falciparum luciferase growth in erythrocytes, 48 h; Potency, µM (series often up to 28.7 µM), inactives show top-dose activity change, negative = inhibition, hits mostly inhibitors; note: potency is the fitted concentration of half-maximal effect; % is set by controls: 0 for no effect and ±100 for the full control effect
#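 Parasite viability was followed by luminescence of a genomically integrated firefly luciferase. Cultures held 0.1% parasitemia at 2% hematocrit (final), incubated under 5% CO2 at 37 C.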
# Shiga inhibitor – inhibitors of Shiga toxin in Vero cells; Vero cells, Shiga toxin protein synthesis inhibition reporter; inhibition, % at 38.7 µM; 290,000 tested, 9.2% active; AID 2315; in the data active = inhibition mostly above about 28%, no sharp cut-off; inactive = mostly below about 43%; note: 0% is about no effect
# Pf growth 96h – P. falciparum growth inhibition at 96 hour, primary screen for plastid delayed-death inhibitors. P. falciparum luciferase reporter growth, 96 h. Potency, µM (highest dose often 28.7 µM), for inactives: top-dose activity change, negative = inhibition, actives largely listed as inhibitors. 320,000 tested, 6.9% active; note: potency is the fitted concentration of half-maximal effect; % is set by controls: 0 for no effect and ±100 for the full control effect
#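 P. falciparum expressing integrated firefly luciferase grown in erythrocytes (2% hematocrit, 0.05% parasitemia final) with compounds for 96 hours at 37 C, 5% CO2. Growth inhibition read as loss of luminescence after adding luciferase detection reagent.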
# Marburg entry inh – blocks Marburg virus binding to or entry into cells | 300,000 tested, 1.8% active | Potency, µM (series often up to 37.8 µM), without a hit: at the top dose activity change, negative = inhibition, actives largely listed as inhibitors | Marburg virus pseudotyped entry inhibition, cell reporter; calls by dose curve; tested in HEK293 cells; note: potency is the fitted concentration of half-maximal effect; % is set by controls: 0 for no effect and ±100 for the full control effect
# CHX counter – counter-screen hit for Shiga toxin inhibitors, cycloheximide; cell reporter, cycloheximide protein synthesis inhibition counterscreen; max response, %; 300,000 tested, 12% active; AID 2314; in the data active = max response mostly above about 13%, no sharp cut-off; inactive = mostly below about 14%; note: read at 38.3 µM for the half of the compounds with a filed dose; 0% is about no effect
# Lassa entry inh – inhibitors of Lassa virus binding or cell entry. AID 540256. 300,000 tested, 1.2% active. Lassa virus pseudotype entry inhibition, cell reporter. Potency, µM (top dose mostly 37.9 µM), for inactives: at the highest dose activity change, negative = inhibition, most hits filed as inhibitors; calls by dose curve; tested in HEK293 cells; note: potency is the fitted concentration of half-maximal effect; % is set by controls: 0 for no effect and ±100 for the full control effect; nearly all actives have a fitted effect of over 50% in size
# Starred values were filed as active, the others as inactive; i = inactive; ? = inconclusive; · = no result given; [ ] = remark or other dose. Unless noted, calls come from the whole dose curve; as a rule, active = well fitted inhibition curve with a large enough effect; inconclusive = small, poorly fitted or top-dose-only effect, or another doubt; inactive = no such curve, though single readings can be large or run the other way.
SMILES,Pf growth 48h,Shiga inhibitor,Pf growth 96h,Marburg entry inh,CHX counter,Lassa entry inh
CCN(c1ccccc1)S(=O)(=O)c1ccc(Cl)c(C(=O)OCC(=O)c2[nH]c(C)c(C(C)=O)c2C)c1,-15%,9,0%,-11%,9,3%
COc1ccc(C)cc1NC(=O)C(c1ccccc1)N1CCN(CC(=O)N2CCCC2)CC1 (stereo unspecified),12µM*,·,12µM*,?,·,-3%
CCCCC(=O)Nc1cc(OCC)c(NC(=S)NC)cc1OCC,-3%,22,-23%,2%[46.1 µM],-5,-7%[46.1 µM]
Cc1cc(NC(=O)c2cc3ccccc3o2)ccc1NC(=O)c1ccccc1,16%,53,-24%,3%[46.1 µM],13*,-3%[46.1 µM]
COc1ccc(-c2csc3nc[nH]c(=O)c23)cc1,56%,18,45%,-2%[46.1 µM],2,6%
Cc1ccc(-c2c3c(nc4sc(C(N)=O)c(N)c24)CCC3)cc1,29%,95,?,-11%,29*,2%
O=C(Nc1ccc2[nH]c3c(c2c1)CCCC3)c1ccco1,3.7µM*,42*,?,?,14*,1%
COc1cc(OC)cc(C(=O)Nc2ccc(C(=O)Nc3ccccc3OC)cc2)c1,·,·,·,?,·,-21%[46.1 µM]
C/C(Cc1ccccc1)=N\NC(=O)c1cccnc1,-12%,9,177%,1%,13,8%
CN(CCCNC(=O)c1ccccc1F)CCCNC(=O)c1ccccc1F,?,-5,9.3µM*,·,5,·
Cc1cc(N2CCN(C(=O)c3ccco3)CC2)n2nc(-c3cccc(F)c3)cc2n1,?,-17,?,?,-4,-1%
COc1ccc(-c2nnc(NC(=O)c3ccc(S(=O)(=O)N4CCCc5ccccc54)cc3)o2)cc1,12µM*,-1,?,?,1,?
COc1ccc(Cl)c2c1[nH]c1nc(SCc3ccccn3)nnc12,205%,89*,-13%,-28%[46.1 µM],41*,-25%
CC(C)OC(=O)c1ccc(NC(=O)c2ccco2)cc1,-25%,77*,·,?,46*,?
CN1CCN(C(=O)CCCN2C(=O)/C(=C/c3ccc(Cl)cc3)SC2=S)CC1,?,·,10µM*,·,·,·
C/C(=N\Nc1ccccn1)c1ccc(S(=O)(=O)NCc2ccco2)cc1,0%,81*,4%,6%,44*,?
CCN(CC)CCCNC(=O)c1cc(-c2ccc(OC)c(OC)c2)on1,·,·,·,15%[46.1 µM],·,-4%[46.1 µM]
CCCC1=Nc2cc(C(=O)NCCCOC(C)C)ccc2Sc2ccccc21,12µM*,-5,10%,?,-4,6.5µM*
Cc1ccc(Cn2c(CCCNC(=O)c3ccco3)nc3ccccc32)cc1,·,·,·,?,·,-2%[46.1 µM]
CCOC(=O)c1c(CC(C)C)csc1NC(=O)COC(=O)c1ccc(O)cc1,?,·,9.3µM*,-2%,·,?
CCOCCCNC(=O)c1ccc(OC(C)=O)cc1,9%,-7,·,?,1,4%
COc1ccccc1CN1CC(C(=O)NCc2cccc(C)n2)CCC1=O (stereo unspecified),9%,10,33%,·,-5,·
CCC(C)c1ccc(NC(=S)NN2CCOCC2)cc1 (stereo unspecified),79%,87*,?,?,42*,25%
CCC(=NCc1ccccc1)c1c(C(F)(F)F)[nH]n(-c2nc3ccccc3s2)c1=O,·,36,17%,11%,21*,2%
CCS(=O)(=O)N1CCC(C(=O)NCCC2=CCCCC2)CC1,?,-2,?,-2%,14,22%
SMILES,Pf growth 48h,Shiga inhibitor,Pf growth 96h,Marburg entry inh,CHX counter,Lassa entry inh
CC(C)N(Cc1nc(-c2ccccc2)no1)C(=O)CCCN1C(=O)c2ccccc2C1=O,-8%,-4,14%,5%,7,-9%
COc1ccc(C(=O)Nc2ccc(Cl)c(S(=O)(=O)Nc3ccccc3OC)c2)cc1,?,14,?,2.8µM*,5,?
O=[N+]([O-])c1ccccc1Nc1cccnc1,4%,·,23%,·,·,·
COc1cccc(C(=O)Nc2ccc(C)cc2)c1,133%,88*,?,?,30*,?
O=C(O)CSCC(=O)NCc1ccc(Cl)cc1,-15%,15,7%,0%[46.1 µM],-3,?
CCOC(=O)/C=C1\SCC(=O)N1CC(=O)NCc1ccc(OC)c(OC)c1,12%,-14,21%,11%[46.1 µM],-1,-9%
O=C(NCCCN1CCOCC1)c1cc2c(=O)[nH]c3ccccc3c2s1,17%,5,?,10µM*,-3,2%
Cc1oc2c(CN3CCCC3)c(O)ccc2c(=O)c1-c1ccc(Cl)cc1,?,28,-2%,-6%,1,0%
COc1ccc(/C(C)=N/Nc2ccc(C(=O)O)cc2)c(OC)c1,191%,53*,200%,?,61*,?
O=C(Nc1ccc(NC(=O)c2ccc(Cl)cc2Cl)cc1)c1cccs1,6%,5,?,?,1,14%[46.1 µM]
O=c1c2ccccc2c(C=Nc2cccc(S(=O)(=O)NCc3ccco3)c2)c(O)n1-c1ccc(Cl)cn1,15µM*,51*,?,-17%,44*,-17%
O=[N+]([O-])c1cc(Cl)ccc1N1CCN(c2cccc(C(F)(F)F)c2)CC1,?,-13,12µM*,-4%,0,?
O=C(N/N=C/c1ccccn1)c1cccc([N+](=O)[O-])c1,?,55*,-2%,?,8.8*,-20%
O=C(CNc1ccccc1OC(F)F)N1CCc2ccccc21,327%,45*,1%,-13%[46.1 µM],32*,3%
CCn1nc(C)c2c(-c3ccccc3)cc(=O)n(C(C)C(=O)Nc3cccc(F)c3)c21 (stereo unspecified),·,·,·,·,·,0%[46.1 µM]
CSc1nc2ccc(NC(=O)c3ccccn3)cc2s1,69%,105*,70%,?,38*,2µM*
CCOc1cccc(C(=O)Nc2cccc(C(C)=O)c2)c1,120%,68*,3.3µM*,5%,40*,8%
O=C(/C=C/c1ccco1)Oc1cc(Br)cc(/C=N/NC(=O)c2ccccc2O)c1,1.9µM*,22,30%,?,39*,11µM*
